The list is not random: actives were taken first. Their share in the collection is about 1.8%.
EWS-Fli block – blocks EWS/Fli oncoprotein-driven transcription | AID 651661 | inhibition, % at 12.6 µM | 350,000 tested, 0.67% active | A673 NR0B1-luciferase reporter, viability-normalised;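 active means mean inhibition of at least 50% after viability correction, with every replicate also passing that limit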;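 further: firefly luciferase signal divided by Alamar Blue viability fluorescence both relative to DMSO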
CFTR F508del cor – correctors of CFTR F508del function in bronchial epithelial cells; 350,000 tested, 0.36% active; AID 720511; activity (quench increase), % at 7.58 µM; CFBE cells, YFP halide quenching; stimulated with forskolin plus potentiator P3; % fluorescence drop versus neutral controls;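 active means mean added fluorescence quench of at least 8% versus neutral control, with both replicates also reaching 8%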;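 further: cells transiently co-express mutant CFTR-F508del with the halide-sensitive YFP; corrector assay measuring rescue of mutant channel to the surface after 24 h compound exposure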
PAX8 inh HTS – PAX8 transcriptional activity inhibition; AID 652154; inhibition, % at 12.6 µM; RMG-I TPO-luciferase reporter, SteadyGlo, 24 h; 360,000 tested, 1.2% active;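 active means mean replicate inhibition at least 60% with every replicate also reaching 60%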;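 further: luciferase light reporting Pax8 driven TPO promoter activity; plate controls were median of neutral control wells for no effect and mitoxantrone controls for full effect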
LGR2 antag – blocks bursicon-induced cAMP signaling via Drosophila LGR2. HEK293 LGR2, CRE-luciferase, bursicon-stimulated, 4 h. inhibition, % at 9.99 µM. 380,000 tested, 0.35% active. AID 720647;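 active means drop in luminescence signal, shown as inhibition above about 50% in the replicate tests, limit read from the data, passing the limit was not always enough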;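 further: agonist challenge used bursicon conditioned medium at about half maximal strength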
DNA binder FP – binds DNA displacing acridine orange; shares compounds with EWS-Fli block; salmon sperm DNA acridine orange fluorescence polarization; AC35, µM (series often up to 68 µM), without a hit: at the top dose activity change, negative = DNA binding; 640 tested, 2% active;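 active means fitted curve reaches a 35% signal fall AC35 below twice the sample's top valid tested dose, actives reach about 48 µM in these data; inactive means the rest, including activity in the rising direction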;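 further: lower polarization ratio signals compound binding to DNA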
An asterisk follows results filed as active; x = no result shown.

SMILES	EWS-Fli block	CFTR F508del cor	PAX8 inh HTS	LGR2 antag	DNA binder FP
COc1ccc(CN(C)C[C@@H]2OCCCC[C@H](C)Oc3ccc(NC(=O)Nc4cccc5ccccc45)cc3C(=O)N([C@H](C)CO)C[C@@H]2C)cc1	-12	-3	10	-2	x
O=C(CCCN1C(=O)/C(=C/c2ccccc2Cl)SC1=S)NNC(=O)c1ccc(Cl)cc1	74*	1	25	6	5%
COc1ccc(CCCNC(=O)C2Cc3c(-c4ccc5c(c4)OCO5)ccnc3O2)cc1 (configuration not stated)	53*	0	28	-3	-2%
C[C@@H]1CN([C@H](C)CO)S(=O)(=O)c2ccc(C#Cc3ccncc3)cc2O[C@@H]1CN(C)C(=O)Nc1ccc2c(c1)OCO2	65*	-1	70*	-9	-4%
Cc1ccc(-c2nc(SC(C)C(=O)c3c(N)n(C)c(=O)n(C)c3=O)n[nH]2)cc1 (configuration not stated)	-3	0	11	-7	x
C[C@H](CO)N1C[C@H](C)[C@@H](CN(C)S(=O)(=O)c2ccc(Cl)cc2)Oc2ccc(NC(=O)CCN3CCOCC3)cc2C1=O	-3	1	-2	8	x
CCN1C/C(=C/c2ccc(OC)c(O)c2)C(=O)/C(=C/c2ccc(OC)c(O)c2)C1	53*	6	18	32	1%
NC(=O)C1CCCN(CC(=O)Nc2cc(S(=O)(=O)N3CCOCC3)ccc2N2CCCC2)C1 (configuration not stated)	3	3	10	2	x
CN(c1ccc(NC(=O)CCc2c[nH]c3ccccc23)cc1)c1ccccn1	59*	0	20	-6	-7%
CC(C)NC(=O)N(C)C[C@@H]1OCCCC[C@H](C)Oc2ccc(NS(=O)(=O)c3ccc(F)cc3)cc2C(=O)N([C@H](C)CO)C[C@@H]1C	-2	-1	-13	12	x
CCS(=O)(=O)N1[C@H](CO)[C@@H](c2ccc(-c3cccc(F)c3)cc2)[C@@H]1C#N	-3	1	-13	4	x
Cc1ccccc1NC1=C/C(=N\S(=O)(=O)c2ccc(C(=O)O)cc2)c2ccccc2C1=O	-21	-2	4	-5	x
C=CCNc1nc(-c2c(C)nc3ncccn23)cs1	-4	0	-6	10	x
C/C=C/COC(=O)c1[nH]c2c(c1C)C(=O)CC(c1ccco1)C2 (configuration not stated)	44	-3	44	-13	x
CN(C)CCCNC(=O)c1cc2sc3ccccc3c2s1	-2	2	-35	x	x
CC(=O)NCCNC(=O)C1Cc2c(-c3ccc(Cl)cc3)ccnc2O1 (configuration not stated)	0	-1	10	0	x
CCOc1cc(/C=N/Nc2cc(C)nc(-n3nc(C)cc3C)n2)ccc1O	53*	0	32	5	-14%
Cc1cccc(C)c1NC(=O)C(CCc1ccccc1)n1c(=O)c(-c2cc3ccccc3[nH]2)nc2ccccc21 (configuration not stated)	-7	3	2	7	x
CN(CC1CCOCC1)C(=O)CC1C(=O)NCCN1Cc1ccc(F)c(F)c1 (configuration not stated)	7	-2	8	8	x
CCOC(=O)Cc1ccc(NC(=O)c2ccccc2Br)cc1	52*	-1	-36	x	-1%
COc1cccc(C(=O)C2CCCN(C(=O)CCC3=NNC(=O)CC3)C2)c1 (configuration not stated)	-8	x	0	-15	x
CCc1ccc(/C=C2\SC(=S)N(CCCC(=O)NC3=NCCS3)C2=O)cc1	77*	2	13	1	1%
c1cncc(-c2ccc([C@@H]3[C@H]4CNC[C@@H]3N4CC3CCOCC3)cc2)c1	51*	2	-9	-24	3%
CC[C@@H](C)[C@H](CN[C@H](CNC)C(C)C)NC[C@@H](C)c1ccc(CC(C)C)cc1	47	-1	43	-6	x
CO[C@H]1CN(C)C(=O)c2ccc(NC(=O)C3CC3)cc2OC[C@H](C)N(C(=O)C2CCOCC2)C[C@@H]1C	-3	-2	1	0	x
O=C(C1=C[C@@H](C2CC2)C[C@@H](OCCCCO)O1)N1CCOCC1	-6	-1	8	4	x
Nc1ccc(-c2cc3ccccc3c(=O)o2)cc1	64*	-1	-14	-13	-24%
CCOc1cc2[nH]c(=S)n(Cc3ccc(C(=O)NCCN(CC)CC)cc3)c(=O)c2cc1OCC	58*	-3	-33	-11	3%
Oc1c(Cl)cc(Cl)c2cccnc12	54*	1	24	5	-4%
